Shown are actives, neighbours in structure and some others; about 12% of the full set was active somewhere.
ROMK mod – human ROMK K+ channel modulation, primary screen; P48048; Tet-inducible ROMK, thallium flux fluorescence; actives lie on both sides; B-score at 10 µM; 130,000 tested, 2% active;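 active = signal ratio slope over the read window, or its plate-corrected B-score, at least 3 SD from the plate mean, either direction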;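 also: B-score of the F/F0 ratio slope over 7 to 12 s after thallium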
Target sequence (P48048 whole entry, looked up): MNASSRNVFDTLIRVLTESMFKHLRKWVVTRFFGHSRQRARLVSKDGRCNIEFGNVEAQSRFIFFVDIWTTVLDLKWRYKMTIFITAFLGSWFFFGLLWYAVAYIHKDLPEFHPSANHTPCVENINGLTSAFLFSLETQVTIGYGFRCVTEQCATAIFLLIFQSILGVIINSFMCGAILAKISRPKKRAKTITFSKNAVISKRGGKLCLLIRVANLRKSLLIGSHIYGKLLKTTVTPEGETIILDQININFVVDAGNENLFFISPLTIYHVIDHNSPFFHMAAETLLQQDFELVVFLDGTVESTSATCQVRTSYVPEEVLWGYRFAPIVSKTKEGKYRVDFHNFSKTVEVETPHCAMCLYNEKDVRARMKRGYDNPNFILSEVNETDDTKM
Calpain2 inh – blocks pig calpain II enzyme activity; AID 1236; inhibition, % at 16 µM; purified calpain II, fluorogenic peptide substrate, 30 min; 220,000 tested, 0.37% active;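 active = inhibition above about 50%, limit read from the data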
WT yeast gro inh – growth inhibition of WT yeast, mitochondrial fusion screen; mitochondrial fusion phenotypic screen, WT strain; inhibition, % at 10 µM; 190,000 tested, 2.1% active; AID 1362; in the data active = inhibition above about 58%; tested in S. cerevisiae
Lmaj promast – Leishmania major promastigote growth inhibition. Leishmania major promastigotes, resazurin fluorescence viability. inhibition, % at 10 µM. 200,000 tested, 9% active; in the data active = inhibition above about 50%;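 also: promastigotes grown with compound for 44 hours at 28 °C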
Cl transport mod – modulators of human KCC2 chloride dependent transport; KCC2 cells, thallium flux FluoZin-2 fluorescence; B-score of Tl+ flux slope (higher = more flux/activation; lower = inhibition) at 10 µM; AID 1456; Q9H2X9; 190,000 tested, 2.2% active;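 active = thallium flux slope and its plate-corrected score both differing from the plate sample mean at a set confidence after two filtering rounds, in either direction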;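 also: slope of fluorescence scaled to starting intensity during 10 to 20 s after thallium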
* = called active by the depositor.

c1cncc(-c2nc(N3CCCCCC3)c3ccccc3n2)c1 was read as ROMK mod -2.6, Calpain2 inh 9, WT yeast gro inh 55, Lmaj promast 31 and Cl transport mod -2.7.
Screening CCCN1C(=O)/C(=C\C=C2/C=CN(CC)c3ccccc32)SC1=S returned Calpain2 inh 6, WT yeast gro inh 59*, Lmaj promast -2 and Cl transport mod 0.61.
COc1ccc(NC(=S)N(CCCN2CCC(C)CC2)Cc2cccs2)cc1 was read as ROMK mod -0.38, Calpain2 inh 1, WT yeast gro inh -1, Lmaj promast 42 and Cl transport mod 0.047.
Screening CCOC(=O)N1CCN(C(=O)CSCC(=O)Nc2nc(-c3cccs3)cs2)CC1 returned ROMK mod -1.9, Calpain2 inh -9, WT yeast gro inh -4, Lmaj promast 79* and Cl transport mod -1.2.
For COC(=O)c1ccc(NC(=O)C(=O)N2CCN(C(=S)Nc3cccc(OC)c3)CC2)cc1 the results were ROMK mod 0.73, Calpain2 inh -4, WT yeast gro inh 8, Lmaj promast 72* and Cl transport mod 0.048.
O=C(CNC(=O)c1ccco1)OCC(=O)c1ccc(Cl)cc1Cl was read as ROMK mod 0.76, Calpain2 inh -21, WT yeast gro inh -2 and Lmaj promast -20.
Screening CCN(CC)c1ccc(/C=N/NC(=O)c2ccco2)cc1 returned ROMK mod 1.9, Calpain2 inh 11, WT yeast gro inh 5, Lmaj promast 50* and Cl transport mod -0.13.
For CCN(CC)CCCN1C(=O)C(=O)/C(=C(/O)c2ccccc2)C1c1ccccn1 (stereo not given) the results were ROMK mod 0.62.
`COCc1ccc(CN2CCc3c([nH]c4ccccc34)C2C(C)(C)C)o1` (stereo not given) gave ROMK mod -0.34, Calpain2 inh 1, WT yeast gro inh -4, Lmaj promast 50* and Cl transport mod -0.38.
Screening OCC1(CCCc2ccccc2)CCN(Cc2cc(F)ccc2F)CC1 returned ROMK mod -2.6, Calpain2 inh -18, WT yeast gro inh 8, Lmaj promast 83* and Cl transport mod 0.54.
`O=C(Cc1ccccc1)N/N=C/c1ccc(-c2ccc([N+](=O)[O-])cc2)o1` gave Calpain2 inh 0, WT yeast gro inh -6, Lmaj promast 35 and Cl transport mod -0.13.
For Cc1cc(N2C(=O)C(O)=C(C(=O)c3ccc(C)o3)C2c2cccs2)no1 (stereo not given) the results were Calpain2 inh -33, WT yeast gro inh 1, Lmaj promast -8 and Cl transport mod -3*.
`COc1ccc(NC(=O)CSc2nc3ccccc3c(=O)n2CCC(=O)N2CCCCC2)cc1` gave Calpain2 inh -12, WT yeast gro inh -6, Lmaj promast 70* and Cl transport mod -0.6.
Screening O=C(COC(=O)CN=C1NS(=O)(=O)c2ccccc21)Nc1ccccc1OC(F)F returned ROMK mod -0.94, Calpain2 inh 19, WT yeast gro inh -9, Lmaj promast -11 and Cl transport mod -0.5.
CCOC(=O)C1=C(C)NC(C)=C(C(=O)OCC)C1C(=O)OCC(=O)c1ccc2c(c1)OCCO2 was read as Calpain2 inh -61, WT yeast gro inh -25, Lmaj promast 65* and Cl transport mod 0.98.
`CC(=O)Nc1cccc(NC(=O)CSc2ncc(-c3ccc(Cl)cc3)n2Cc2ccco2)c1` gave ROMK mod -4.6*, Calpain2 inh -18, WT yeast gro inh 35, Lmaj promast 39 and Cl transport mod -0.85.
O=C(N/C(=C\c1ccc(-c2ccccc2)o1)C(=O)N1CCOCC1)c1ccccc1 was read as ROMK mod -3*, Calpain2 inh 1, WT yeast gro inh -1, Lmaj promast 15 and Cl transport mod -7.3*.
Screening CC(C)=CCN1CCN(Cc2ccc(C#CC(C)(C)O)s2)CC1CCO (stereo not given) returned ROMK mod -0.71, Calpain2 inh -19, WT yeast gro inh -7, Lmaj promast -9 and Cl transport mod -0.0028.
For Cc1[nH]c2ccccc2c1C(=O)C(=O)NCc1cccs1 the results were ROMK mod -0.18, Calpain2 inh 2, WT yeast gro inh 0, Lmaj promast 1 and Cl transport mod -0.7.
CCC(NC(=O)c1ccccc1NC(=O)c1ccco1)C(=O)NNC(=O)c1ccncc1 (stereo not given) was read as Calpain2 inh 7 and Cl transport mod 1.5.
Screening Brc1ccc(OCc2nnc3n2CCC3)cc1 returned ROMK mod -0.89, Calpain2 inh 20, WT yeast gro inh -6, Lmaj promast -3 and Cl transport mod 0.28.
